ELG1 genotox – genotoxicity induction in ELG1-luciferase HEK293T cells. HEK293T ELG1-luciferase reporter, luminescence, 16 h. Potency, µM (series often up to 46 µM), without a hit: at the highest dose activity change, positive = activation, actives largely listed as activators. 330,000 tested, 1.3% active. AID 504466; also: % of control where 0% means no effect; nearly all actives have a fitted effect of over 60% in size
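HEK293T cells expressing luciferase-tagged ELG1 were treated with compound or DMSO for 16 hr at 37°C. Luciferase activity was then read after 30 min with ONE-Glo at room temperature; rising signal flags genetic stress.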
SMN2 splice up – increases expression of the SMN2 splice variant; HEK293 SMN2-luciferase splicing reporter, luminescence, 30-36 h; Potency, µM (series often up to 46.1 µM), for the others: at the top dose activity change, positive = activation, hits mostly activators; 210,000 tested, 2.8% active; AID 1458; also: % of control where 0% means no effect; nearly all actives have a fitted effect of over 55% in size
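HEK293 cells carry an SMN2 […]–luciferase reporter in which exon 7 inclusion puts luciferase in frame. Cells were plated 10-12 h before compound addition, then incubated 30-36 h at 37C. ONE-Glo luminescence was read; sodium butyrate at 4.5 mM final served as control.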
FLuc counter – firefly luciferase modulation, counter-screen for miR-21 project; purified FLuc, Km substrates, luminescence inhibition; Potency, µM (doses to about 57.5 µM), for inactives: at the highest dose activity change, negative = inhibition, usual class: inhibitors; 360,000 tested, 6.9% active; AID 588342;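 also: plate controls were vehicle for no effect and reference inhibitor for full effect; nearly all actives have a fitted effect of over 55% in size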
Target sequence (P08659 whole entry, looked up): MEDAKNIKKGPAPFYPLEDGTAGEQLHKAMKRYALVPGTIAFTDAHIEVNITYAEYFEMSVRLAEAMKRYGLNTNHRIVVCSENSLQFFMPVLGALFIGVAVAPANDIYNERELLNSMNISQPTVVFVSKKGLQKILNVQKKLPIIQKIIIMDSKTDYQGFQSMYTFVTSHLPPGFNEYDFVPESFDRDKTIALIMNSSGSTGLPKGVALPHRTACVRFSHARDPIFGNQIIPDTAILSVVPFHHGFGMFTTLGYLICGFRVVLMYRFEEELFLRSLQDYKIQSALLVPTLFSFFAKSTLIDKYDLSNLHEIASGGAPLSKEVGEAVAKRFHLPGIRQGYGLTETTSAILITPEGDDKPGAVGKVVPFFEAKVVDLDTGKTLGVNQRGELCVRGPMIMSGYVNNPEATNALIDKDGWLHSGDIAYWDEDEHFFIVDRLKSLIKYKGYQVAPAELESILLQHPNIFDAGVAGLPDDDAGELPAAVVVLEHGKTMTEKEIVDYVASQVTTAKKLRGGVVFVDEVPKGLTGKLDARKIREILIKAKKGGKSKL
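Purified P. pyralis luciferase, 10 nM final, with Km-level 10 uM D-luciferin and 10 uM ATP in 50 mM Tris acetate pH 7.5, 10 mM Mg acetate, 0.01% Tween-20, 0.05% BSA; 6-point qHTS titration about 60 µM downward; luminescence read.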
Rab9 promoter act – Rab9 promoter activation; Huh7 Rab9 promoter-luciferase reporter, luminescence, 24 h; Potency, µM (highest dose often 9.22 µM), for the others: at the top dose activation, negative = inhibition, actives largely listed as activators; 320,000 tested, 2.8% active; also: % of control where 0% means no effect; nearly all actives have a fitted effect of over 60% in size
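Cell-based reporter: Huh7 stable for Rab9 promoter-driven luciferase, plated in reduced-serum medium with 10% FBS at 1500 cells/well, compound-treated 24 h at 37 °C, luminescence read after 10 min reagent.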
NPC1 promoter act – activators of NPC1 promoter. Huh7 NPC1 promoter luciferase reporter, 24 h. Potency, µM (series often up to 9.22 µM), inactives show at the highest dose activation, hits mostly activators. 320,000 tested, 2.4% active. AID 485313; also: % of control where 0% means no effect; nearly all actives have a fitted effect of over 60% in size
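Huh7 cells stably carrying NPC1 promoter–luciferase, plated in Opti-MEM with 10% FBS for 2 h, were exposed to compound in DMSO for 24 h at 37 °C; luciferase reagent was added for 10 min and luminescence read.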
* hit, by the source's call; ? = inconclusive; · = no result given; [ ] = dose if it differs, or a comment. The list is not random: actives were taken first. Their share in the collection is about 7.4%. Calls follow the shape of the dose curve; as a rule, active = well fitted curve in the direction sought with a large enough effect; inconclusive = small, poorly fitted or top-dose-only effect, or another doubt; inactive = no such curve, though single readings can be large; an effect the other way counts as inactive or inconclusive. Potency is read from the fitted curve at half-maximal effect.

SMILES	ELG1 genotox	SMN2 splice up	FLuc counter	Rab9 promoter act	NPC1 promoter act
CC(=O)NCCN=C(C)c1sc2ccccc2c1O	11%	?	?	?	?
COc1cc(/C=N/Nc2nc3ccccc3s2)cc([N+](=O)[O-])c1O	4%	·	11µM*	22%	?
NNC(=O)c1cccc(COc2ccc3c(c2)CCC3)c1	?	0.4µM*	2.4µM*	0.32µM*	0.22µM*
C/C(=N\NC(=O)c1ccc2c(c1)OCO2)c1cccnc1	?	·	?	3.5µM*	?
CCCCC(=O)Oc1ccccc1C(=O)O	·	0%	·	·	·
O=C(C(=O)N1CCN(c2ccc(F)cc2)CC1)c1cn(CC(=O)N2CCOCC2)c2ccccc12	0%	·	0%	-5%	0%
COc1ccc2nc(NC(=O)CN3CCN(C)CC3)sc2c1	10%	-11%	?	-3%	1%
COc1ccc(/C=N/NC(=O)CNC(=O)c2ccc3c(c2)OCCO3)c(C(=O)O)c1OC	0%[9.26 µM]	·	24µM*	0%	1%
COc1cc(OC)cc(C(=O)OCC(=O)Nc2ccc3[nH]c(=O)[nH]c3c2)c1	1%	·	6%	3%	3%
Cc1cccc(S(=O)(=O)Nc2cccc(-c3ccc(N4CCCCC4)nn3)c2)c1	·	·	3.4µM*	·	·
Cn1/c(=N/N=C/c2ccc(Cl)c([N+](=O)[O-])c2)sc2ccccc21	0%	14%	?	13%	?
O=C(Nc1ccc(S(=O)(=O)NC2=NCCCCC2)cc1)c1ccc(Cl)cc1Cl	?	·	?	-2%	0%
COc1ccc(/C=N/Nc2nc(-c3cccnc3)nc3ccccc23)c(OC)c1	-10%	·	2.4µM*	1%	1%
CCc1ccc(C(=O)/C=C/Nc2ccc(S(=O)(=O)Nc3onc(C)c3C)cc2)cc1	13%	7%	11µM*	?	20%
Cc1ccccc1NC(=S)NNC(=O)c1ccoc1C	4%	-1%	-1%	?	?
CSc1nnc(NC(=O)c2ccc(S(=O)(=O)N(C)C)cc2)s1	?	13µM*	11µM*	0.56µM*	1.6µM*
Nn1c(SCc2c(F)cccc2F)nnc1-c1ccccn1	16µM*	·	13µM*	3.2µM*	2µM*
O=C(CSc1nnc(SCc2ccccc2)s1)N/N=C/c1ccc(C(=O)O)cc1	-4%	·	2.4µM*	-1%	-4%
O=C(CCC1CCCN(C(=O)CCCc2ccccc2)C1)N1CCN(c2ccccn2)CC1 (centres undefined)	-10%	·	-18%	2%	2%
c1ccc(-n2nnc3c(N4CCOCC4)ncnc32)cc1	?	12%	1.5µM*	0.32µM*	0.32µM*
COc1ccc(NC(=O)COC(=O)c2cc(C)oc2C)c([N+](=O)[O-])c1	11%	·	·	0%	-2%
COc1cccc(N=c2oc3ccccc3cc2-c2nc3ccccc3[nH]2)c1	?	16µM*	9.5µM*	1.6µM*	3.2µM*
Cc1cc(C)c2nc(N3CCCC(C(=O)NC4CCCC4)C3)sc2c1 (centres undefined)	7%[9.26 µM]	·	9.5µM*	?	30%
Fc1ccc2nc(N3CCCC3)sc2c1	?	13µM*	12µM*	?	2.2µM*
O=C(NCc1cccs1)c1cc(-c2cccs2)on1	?	?	?	3.5µM*	3.5µM*
SMILES	ELG1 genotox	SMN2 splice up	FLuc counter	Rab9 promoter act	NPC1 promoter act
N=C(N)S[C@H]1c2ccccc2-c2cc([N+](=O)[O-])ccc21	·	-4%[9.22 µM]	·	·	·
O=C(CSc1ccsc1[N+](=O)[O-])NCCc1ccccc1	-3%	·	6%	-4%	-2%
CN(C(=O)c1ccc(COc2ccccc2Cl)o1)c1ccccc1	-1%	·	-5%	-6%	20%
CCOCCOC(=O)c1cccc(NC(=O)OCC)c1	7%	-36%	1%	15%	13%
CC(C)(C)c1ccc(C(=O)NC(=S)N2CCOCC2)cc1	8.2µM*	·	9.5µM*	2.2µM*	2.2µM*
Cc1nc2ccccn2c1C(=O)N/N=C/c1ccccc1[N+](=O)[O-]	-1%	10%	3%	-3%	-2%
Cc1onc(-c2ccccc2)c1C(=O)Nc1ncc([N+](=O)[O-])s1	-39%	·	-20%	-19%	-11%
Nc1nc2c(s1)CC(c1ccccc1)CC2 (centres undefined)	2%	-16%	24µM*	0%	4%
O=C(O)CCn1cc(C2CC(c3ccccc3)=NN2c2ccccc2)c(-c2ccccc2)n1 (centres undefined)	-2%	0%	19µM*	10%	-1%
Cc1ccc(C)c(NC(=O)CCc2nc(-c3ccc(C(C)(C)C)cc3)no2)c1	·	-9%	2.1µM*	·	·
CCOc1ccc(CNC(=O)c2oc3c(c2C)-c2nn(Cc4cccc(Cl)c4)cc2CC3)cc1	·	·	-3%	·	·
CCCN(CCC)C(=O)c1oc2ccccc2c1NC(=O)Cc1cccc(OC)c1	-6%	·	0%	0%	0%
O=C(Nc1ccc2oc(-c3ccccc3Cl)nc2c1)c1ncn[nH]1	8.2µM*	10µM*	3µM*	3.5µM*	1.4µM*
Cn1cc(CCNC(=O)c2ccc3nc(Cc4ccccc4F)oc3c2)cn1	?	·	5.4µM*	1.6µM*	2.5µM*
Cc1cccc(NC(=O)C(=O)N/N=C/c2ccncc2)c1	2%	10%	-10%	-2%	-2%
C=CCNCCCCOc1ccc(OCc2ccccc2)cc1	13µM*	24%	17µM*	?	?
COC(=O)c1ccc(N=Nc2ccccc2)cc1	2%	20%	5.4µM*	?	14%
Cc1cc2nn(-c3ccccc3)nc2cc1NC(=O)c1cccs1	?	?	6µM*	2µM*	?
COc1ccc(/C=C(\CC(=O)O)c2nc3ccccc3o2)cc1	16µM*	30%	9.5µM*	?	2%
C/C(=N/O)c1ccccn1	-2%	7%	0%	-3%	2%
C=CCNC(=O)C1(c2ccccc2)CC1(Cl)Cl (centres undefined)	0%	-4%	-2%	1%	-4%
CCOc1cc2[nH]c(=S)n(Cc3ccc(C(=O)O)cc3)c(=O)c2cc1OCC	2%	·	-2%	-11%	-1%
CC(C)N(Cc1ccccc1)c1ncnc2c1nnn2C	·	·	-1%	·	·
CN(C)C[C@H]1CCC[C@@H](CN(C)C)C1=O	·	-12%[9.22 µM]	·	·	·
Cc1cc(=O)n2[nH]c(-c3ccc(C(C)(C)C)cc3)cc2n1	6%	-88%	11µM*	24%	20%
CC(=O)N1CCc2cc(Br)cc(S(=O)(=O)CCC(=O)N3CCN(c4ccccc4Cl)CC3)c21	·	0%	-8%	·	·
Cc1cc(OCc2cc(C(=O)N(C)CCc3cnn(C)c3)no2)cc(C)c1Cl	?	·	8.5µM*	3.2µM*	2.8µM*
COC(=O)c1ccc(NC(=O)CSc2ccccn2)cc1	?	-14%	?	13%	2%
COCCn1c(SCC(=O)NC(C)c2ccccc2)nc2ccccc21 (centres undefined)	-2%	·	-3%	1%	-2%
O=C(CN1C(=O)/C(=C/c2ccc(Cl)cc2)SC1=S)NC1C=CS(=O)(=O)C1 (centres undefined)	1%[9.26 µM]	·	-7%	1%	-7%
